RecA splice inh = blocks M. tuberculosis RecA intein splicing. cell-free RecA intein splicing, fluorescence. AID 2221. 0.75% of 290,000 active. inhibition, % (test concentration not listed). P9WHJ3; in the data active means inhibition above about 30%;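 further: 0% = vehicle wells and 100% = reference inhibitor control wells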
GDH-TPI counter = counter-screen for M. tuberculosis FBA inhibitors: GDH-TPI coupled enzymes. GDH-TPI coupled enzyme counterscreen, NADH absorbance. inhibition, % at 4.8 µM. 1.2% of 360,000 active;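 further: 0% = DMSO wells and 100% = wells lacking the enzyme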
CCHFV vOTU inh = blocks the CCHF virus ovarian tumor domain protease; CCHFV vOTU protease, Pep-AMC fluorescence; inhibition, % at 11.5 µM; 0.55% of 370,000 active; AID 651958; further: 0% = vehicle wells with enzyme and 100% = no enzyme wells
Mtb FBA inh = inhibits M. tuberculosis FBA enzyme; inhibition, % at 1 µM; purified M. tuberculosis FBA, fluorescence read-out; P9WQA3; 2.3% of 360,000 active; in the data active means inhibition above about 27%;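 further: 0% = vehicle and 100% = reference inhibitor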
Target sequence (P9WQA3 whole entry, looked up): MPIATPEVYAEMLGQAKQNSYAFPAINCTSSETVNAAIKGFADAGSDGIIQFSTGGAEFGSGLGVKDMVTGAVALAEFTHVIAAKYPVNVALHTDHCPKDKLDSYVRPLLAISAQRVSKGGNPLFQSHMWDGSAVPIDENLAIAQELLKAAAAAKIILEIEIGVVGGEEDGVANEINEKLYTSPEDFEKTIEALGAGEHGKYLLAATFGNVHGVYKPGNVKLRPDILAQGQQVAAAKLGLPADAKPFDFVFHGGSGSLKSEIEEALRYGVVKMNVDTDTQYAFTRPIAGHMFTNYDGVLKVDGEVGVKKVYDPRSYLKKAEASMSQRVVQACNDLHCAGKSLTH
The depositor's hits bear a star. In the library only some 4.2% were active in any assay of this set; here they are far more common. Unless noted, no stated cut-off is given here; in the data, active means inhibition above about 30%; inactive means the rest.

For COc1ccc(/C=C2\CCn3c2nc2cc(C(=O)O)ccc2c3=O)cc1O the results were RecA splice inh -1, GDH-TPI counter 51*, CCHFV vOTU inh 22 and Mtb FBA inh -4.
Screening O=c1c2ccccc2oc2cc(NCCCn3ccnc3)ccc12 returned RecA splice inh -18, GDH-TPI counter 23, CCHFV vOTU inh -221 and Mtb FBA inh active.
`CCSc1nnc(NC(=O)c2ccc(C)o2)s1` gave RecA splice inh 2, GDH-TPI counter 32*, CCHFV vOTU inh 4 and Mtb FBA inh 0.
Screening CC(C)Cc1nc2oc3c(NCC4CCCO4)ncnc3c2c2c1CCC2 (centres undefined) returned RecA splice inh 3, GDH-TPI counter -5, CCHFV vOTU inh 0 and Mtb FBA inh 8.
For Fc1ccc(Oc2nc(-c3ccccc3)nnc2C(F)(F)F)cc1 the results were RecA splice inh 62*, GDH-TPI counter -3, CCHFV vOTU inh 7 and Mtb FBA inh 13.
Screening COc1cc2c(cc1OC)-c1cc(N3CCCCCC3)nc(=O)n1CC2 returned RecA splice inh 2, GDH-TPI counter 46*, CCHFV vOTU inh -9 and Mtb FBA inh 14.
`O=[N+]([O-])c1ccc(/C=N/NC2=NS(=O)(=O)c3ccccc32)cc1` gave GDH-TPI counter 14, CCHFV vOTU inh -7 and Mtb FBA inh -4.
For O=C(NCCc1c[nH]c2ccccc12)c1ccc([N+](=O)[O-])o1 the results were GDH-TPI counter 2, CCHFV vOTU inh -2 and Mtb FBA inh -1.
Cc1ccc2c(c1)N(CCCC(=O)NCc1cccs1)C(=O)CO2 was read as CCHFV vOTU inh -11.
`O=C(CN1CCN(S(=O)(=O)c2ccc(Cl)cc2)CC1)Nc1ccc2c(c1)OCCO2` gave RecA splice inh 4, GDH-TPI counter -11, CCHFV vOTU inh 5 and Mtb FBA inh 1.
`O=C(CNS(=O)(=O)c1c(Cl)cccc1Cl)N1CCCCCC1` gave RecA splice inh 3, GDH-TPI counter 18, CCHFV vOTU inh -2 and Mtb FBA inh 0.
For CSc1nc(-c2ccccc2)c(C#N)c(=O)[nH]1 the results were RecA splice inh -3, GDH-TPI counter 4, CCHFV vOTU inh -12 and Mtb FBA inh 1.
`COC(=O)c1cccc(NS(=O)(=O)c2cccs2)c1C` gave RecA splice inh -2, GDH-TPI counter 19, CCHFV vOTU inh -5 and Mtb FBA inh 2.
`CCN(CC)c1ccc(C(=O)OCC(=O)NC(C)(C)C)cc1` gave RecA splice inh 0, GDH-TPI counter 57*, CCHFV vOTU inh 7 and Mtb FBA inh -2.
CN1CCN(CCCNC(=O)c2cc3c(=O)n(C)c4ccccc4c3s2)CC1 was read as RecA splice inh 0, GDH-TPI counter 12, CCHFV vOTU inh -28 and Mtb FBA inh 89*.
C=CCn1c2ccccc2c(=O)c2cc(C#CC[C@@H](C)O)ccc21 was read as GDH-TPI counter 13, CCHFV vOTU inh -106 and Mtb FBA inh active.
COc1ccc(CNC(=O)CCNS(=O)(=O)c2cc(Br)cnc2N)cc1 was read as RecA splice inh -5, GDH-TPI counter 8 and Mtb FBA inh 4.
COc1ccc(C(=O)N[C@H](C(=O)Nc2nc3c(s2)CCCC3)C(C)C)cc1 was read as RecA splice inh 7, GDH-TPI counter -2, CCHFV vOTU inh -2 and Mtb FBA inh active.
Screening CN(C(=O)[C@@H](C1CC1)[C@@H](O)c1ccc(Cl)cc1)c1ccccc1 returned CCHFV vOTU inh 2.
For CCOC(=O)c1cc2c(=O)n3ccccc3nc2n(Cc2ccco2)c1=NC(=O)c1ccc(OC)cc1 the results were RecA splice inh -73, GDH-TPI counter 11, CCHFV vOTU inh -161 and Mtb FBA inh 115*.
`COc1cc(/C=C/C(=O)Nc2ccc3nc4n(c(=O)c3c2)CCCC4)cc(OC)c1OC` gave RecA splice inh -1, GDH-TPI counter 38*, CCHFV vOTU inh -7 and Mtb FBA inh -3.
For CC(NC(=O)c1ccc(=O)oc1)c1ccccc1 (centres undefined) the results were RecA splice inh -2, GDH-TPI counter 59*, CCHFV vOTU inh 25 and Mtb FBA inh 0.
For CC1(CO)CCCC1NCCNC1CCCC1(C)CO (centres undefined) the results were Mtb FBA inh -2.
For CCC(C)c1ccc2oc(-c3ccc(NC(=O)c4ncn[nH]4)cc3)nc2c1 (centres undefined) the results were RecA splice inh -1, GDH-TPI counter 31*, CCHFV vOTU inh -11 and Mtb FBA inh 4.
`COCc1c(C(=O)NCCc2ccc(OC(F)F)cc2)oc2ccccc12` gave GDH-TPI counter 3, CCHFV vOTU inh 8 and Mtb FBA inh -1.
For COCCNc1nc(N)c([N+](=O)[O-])c(NCC2CCCO2)n1 (centres undefined) the results were RecA splice inh 1, GDH-TPI counter 38*, CCHFV vOTU inh 11 and Mtb FBA inh -3.
Oc1ccc2ccccc2c1-c1sc(Nc2ccccc2)n[n+]1-c1ccc(F)cc1 was read as RecA splice inh 1, GDH-TPI counter 11, CCHFV vOTU inh 11 and Mtb FBA inh -1.
For C=CCc1cccc(C=Nc2cc(Br)ccc2O)c1O the results were RecA splice inh 0, GDH-TPI counter -7, CCHFV vOTU inh 7 and Mtb FBA inh -2.
`COc1ccc2c(c1)cc(C(=O)N/N=C/c1c(O)c(C(=O)O)cc3ccccc13)n2C` gave RecA splice inh -16, GDH-TPI counter 32*, CCHFV vOTU inh 2 and Mtb FBA inh -2.
For C=CCn1c(=O)[nH]c2cc(C(=O)N3CCN(c4ccc(C(C)=O)cc4)CC3)ccc2c1=O the results were RecA splice inh 2, GDH-TPI counter 36*, CCHFV vOTU inh 1 and Mtb FBA inh -1.
Screening CC(=O)/C(=C/c1ccccc1)C(=O)Nc1ccccc1C returned RecA splice inh -1, GDH-TPI counter 7, CCHFV vOTU inh -5 and Mtb FBA inh -2.
Cc1cc(C)c(C(=O)/C=C/C=C/c2ccccc2)c(=O)[nH]1 was read as RecA splice inh -9, GDH-TPI counter 23, CCHFV vOTU inh 19 and Mtb FBA inh -2.
CC(C)Oc1ccc(C(=O)NCC(=O)N2CCN(S(=O)(=O)/C=C/c3ccccc3)CC2)cc1 was read as GDH-TPI counter 8, CCHFV vOTU inh 12 and Mtb FBA inh 1.
COc1cccc(-c2nnc(NC(=O)c3ccc(Cl)s3)o2)c1 was read as RecA splice inh 0, GDH-TPI counter 41*, CCHFV vOTU inh 5 and Mtb FBA inh 3.
For O=c1c2ccccc2oc2ccc(NCCCN3CCOCC3)cc12 the results were RecA splice inh -13, GDH-TPI counter 8, CCHFV vOTU inh -3 and Mtb FBA inh 1.
Screening Cc1c(C)c2cc(Cl)c(O)c(CN3CCN(C)CC3)c2oc1=O returned GDH-TPI counter 28, CCHFV vOTU inh -298 and Mtb FBA inh active.
`COC(=O)c1ccc(S(=O)(=O)c2ccccc2)c(N)c1` gave RecA splice inh -2, GDH-TPI counter 10, CCHFV vOTU inh -179 and Mtb FBA inh 121*.
Cc1cc(=O)oc2cc(NC(=O)c3c(Cl)cnn3C)ccc12 was read as RecA splice inh 0, GDH-TPI counter 26, CCHFV vOTU inh -6 and Mtb FBA inh 9.
